Data as given in the OligoGym collection.

target: CCDC102B; assay: pooled miR-30 sensor sort-seq; sequence = guide strand; details: shRNA
Note: reference of the scale not given here.

Sequence	sensor-assay potency score (higher = more potent)
TTGATGATTGTTGCATCTGGAA	-0.905
TTTGTTAATACAACCTGCCATC	-1.01
TTCACCTGGATCTTCAGCCTTC	0.0425
TTATTCTGAGTTGTCTTCCTTC	0.72
TTCAGCTCGAACTTTACTCCAT	0.199
ATCAACACCATCTAGATTGGGC	0.0383
TTGCATTTCATCATTATGTTGA	0.234
TAATCTATTTTTCTTATCCAAA	-1.3
TAACATTAGCTTCTAATGCCTC	-0.718
TTTGTGACATCTTGAAATCAGG	-1.26
TTGTTGAATAAATCAACACCAT	-0.659

target: CCDC105; assay: as above; details: shRNA

Sequence	sensor-assay potency score (higher = more potent)
TTGAGTAGGACCTCTGATTTTT	-1.1
TTAATCTTTCCTTCAGCTCCAA	0.0783
TTTGCCATTTCTACCAAGGTGT	-0.502
TATATTTCGTACACCGGAGGAT	0.16
TAATCTTTCCTTCAGCTCCAAG	-0.875
TTCGCTGAGCCTGTGGTCGGTG	-0.476
TTTTCTGACCCTGTGTGCGTGG	-0.545
TATCTGCAGCTGTTGCTCCCGG	-0.913
TTGCGCACTTCGCTGAGCCTGT	-0.764
TTTTTCCATATCTCTCTCCATT	-1.2
TTCAGCTCCAAGGTCTCGCTCG	-0.194
TTGGACTCGACCAACAACCGCT	-0.0723

target: CCDC111; assay: as above; details: shRNA

Sequence	sensor-assay potency score (higher = more potent)
TAAAAGCTTGAGCTTGTCGATG	-0.777
TATTTCTTGTATAAACTCCGAG	-0.0493
TATAGTAAAACCAAAATTCAGC	-0.935
TAAACCAGTAATTCTTCTGGGA	0.0581
TTGTCGATGAAATAGTCTCCAG	-1.27
TTTGATGATTTATATAGCCGAA	-0.728
TTGTAAACTCTTCTTCCTCTTT	-0.271
TTTTATTGAAAGAAAATCCTTG	0.279

target: CCDC124; assay: as above; details: shRNA

Sequence	sensor-assay potency score (higher = more potent)
TTTCAGCTGCGACAGCCGCATG	-1.52
TCTGCTTCTTGGCATCAGCGGC	-1.05
TGAGCTTGGAGTCCTCCTCCTC	-1.05
TTGAGCTTGGAGTCCTCCTCCT	-0.0303
TTGTCGTCGTCCTTCCAGTAGG	-1.14
TGACGTGTTTGTCGTCGTCCTT	-0.925
TTGAGCAGCTGTTTCAGCTGCG	0.469
TTGTTTGAGCCGCGGCAGCTGG	-1.54
TAGGCGCTGCGTCTCCTTCTTA	-1.03
